Laboratory results reported in PubChem BioAssay.
The source made the active and inactive calls.

Legend:
Albumin (Bos taurus) = Albumin (Bos taurus) (UniProt P02769); experiment: bovine serum albumin binders on microarray, profiling panel, artefact control for SMM control protein annotation, biochemical, small-molecule microarray, Alexa647 label, 635/667 nm fluorescence (AID 1118); details: BSA-A647 binding, fluorescence 635 nm, higher = more signal;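 note: score merges 667 nm emission intensity and signal-to-noise per printed compound spot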
[1] = small-molecule microarray binders of probe aXIP, primary screen, biochemical, NeuroSMM set, 635/667 nm fluorescence (AID 1119); details: higher = more signal, called active from +8 up or from −8 down;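 note: probe is the protein aXip251-270 applied at 1 µg/mL to compound-printed slides; binding of probe to printed compounds measured as 667 nm fluorescence plus signal to noise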
[2] = small-molecule binders of probe aNOTCH3, primary screen, biochemical, small-molecule microarray, 635/667 nm fluorescence (AID 1120); details: higher = more signal;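 note: probe is a biotin-tagged antibody raised against NOTCH3 rather than NOTCH3 protein; score merges spot fluorescence near 667 nm with spot signal to noise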
[3] = small-molecule binders of probe aNOTCH2, primary screen, biochemical, small-molecule microarray, 635/667 nm fluorescence (AID 1121); details: higher = more signal;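 note: score merges feature fluorescence read at 667 nm with its signal to noise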
[4] = molecular target: Carbonic anhydrase 2 (Homo sapiens) (UniProt P00918); experiment: CAII small-molecule binders, profiling panel, biochemical, small-molecule microarray, Alexa647-labelled CAII (AID 1122); details: CAII-A647 binding fluorescence, higher = more signal
[5] = COS7 lysate on small-molecule microarray, probe aHis, 635 nm (AID 1123); details: COS7 cell lysate, fluorescence, higher = more signal;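 note: z-score combines 667nm fluorescence intensity with signal-to-noise per printed compound spot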
[6] = compound binding in COS7 lysate, probe aLAP1, primary screen, cell lysate, small-molecule microarray (AID 1124); details: probe aLAP1, fluorescence, higher = more signal;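 note: lysate comes from COS7 cells expressing LAP1 and is applied at 0.3 µg/mL; score merges spot fluorescence near 667 nm with signal-to-noise over triplicate slides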
Sam68 (KHDRBS1) = experiment: Sam68 small-molecule binders, primary screen, biochemical, small-molecule microarray, 635 nm fluorescence (AID 1125); details: small-molecule microarray binding, higher = more signal;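 note: score merges 667 nm channel intensity with signal to noise over triplicate slides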
[7] = tested on: Chordin-like protein 2 (CHRDL2); experiment: CHRDL2 small-molecule binders, primary screen, biochemical, small-molecule microarray, 635 nm fluorescence (AID 1126); details: small-molecule microarray binding, fluorescence 635 nm; higher = more signal;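 note: printed compound slides probed with Chrdl2 protein at 4 µg/mL for 1 h at 4 C; score merges 667 nm emission intensity with signal to noise over three replicate slides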
[8] = molecular target: Concanavalin-A (Canavalia ensiformis) (UniProt P02866); experiment: ConA small-molecule binders, primary screen, artefact control for SMM control protein annotation, biochemical, small-molecule microarray, Alexa647 label, 635 nm (AID 1127); details: ConA-A647 binding fluorescence, higher = more signal;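 note: z combines 667 nm emission intensity with signal-to-noise across three replicate slides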
[9] = anti-His antibody binders, primary screen, artefact control for SMM control protein annotation, biochemical, small-molecule microarray, 635 nm fluorescence (AID 1128); details: anti-His Alexa647 antibody binding, higher = more signal;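 note: score merges feature fluorescence with signal-to-noise for each printed compound spot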
[10] = tested on: Human papillomavirus type 1a E7 protein (residues 1-88); experiment: HPV1a E7 small-molecule binders, primary screen, biochemical, small-molecule microarray, residues 1-88, 635 nm (AID 1129); details: small-molecule microarray binding, fluorescence 635 nm; higher = more signal
[11] = molecular target: Focal adhesion kinase 1 (Homo sapiens) (UniProt Q05397); experiment: small-molecule microarray binders of FAK, primary screen, biochemical, 635/667 nm fluorescence, BSA, DTT (AID 1130); details: PTK2 binding, 635 nm fluorescence, higher = more signal;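 note: composite of spot emission at 667 nm and signal to noise over triplicate slides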
[12] = tested on: Fibrinogen (Alexa647-labelled); experiment: fibrinogen binders on compound microarrays, profiling panel, artefact control for SMM control-protein annotation, biochemical, small-molecule microarray, 635/667 nm fluorescence (AID 1131); details: fibrinogen-A647 binding fluorescence, higher = more signal;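 note: z-score merges 667 nm fluorescence with per-spot signal-to-noise over triplicate slides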
[13] = molecular target: Follistatin (Homo sapiens) (UniProt P19883); experiment: follistatin binders on small-molecule microarrays, primary screen, biochemical, small-molecule microarray, 635/667 nm fluorescence (AID 1132); details: FST binding, 635 nm fluorescence, higher = more signal
[14] = molecular target: Fibroblast growth factor 2 (Homo sapiens) (UniProt P09038); experiment: FGF2 binders on small-molecule microarrays, primary screen, biochemical, small-molecule microarray, 635/667 nm fluorescence (AID 1133); details: small-molecule microarray binding, FGF2, fluorescence 635/667; higher = more signal
[15] = mitochondrial membrane potential change in A549 cells, profiling panel, cell-based, JC-1 fluorescence, basal, 24 h, 100 nL (AID 1138); details: higher = more signal;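 note: A549 lung adenocarcinoma cells under basal conditions with no added stimulus; test concentration not given here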
Lefty1 = Lefty1 binders on small-molecule microarrays, primary screen, biochemical, small-molecule microarray, 635/667 nm fluorescence (AID 1139); details: small-molecule microarray binding, fluorescence 635/667; higher = more signal
[16] = tested on: wheat germ agglutinin (Triticum aestivum), Alexa647-labelled; experiment: wheat germ agglutinin binders on compound microarrays, profiling panel, artefact control for SMM control-protein annotation, biochemical, small-molecule microarray, 635/667 nm fluorescence (AID 1140); details: WGA-A647 binding, 635 nm fluorescence, higher = more signal;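 note: score merges 667 nm feature emission with signal to noise over triplicate slides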
[17] = molecular target: Luciferin 4-monooxygenase (Photinus pyralis) (UniProt P08659); experiment: firefly luciferase enzyme inhibitors, primary screen, biochemical, luminescence, purified enzyme, 2006 set (AID 1141); details: SteadyGlo luminescence, 30 min, higher = more signal, called active from +8 up or from −8 down;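 note: cell-free assay with purified firefly luciferase at 100 ng per well in PBS; test concentration not given here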
Luciferin 4-monooxygenase (Photinus pyralis), sequence (P08659 whole entry, looked up): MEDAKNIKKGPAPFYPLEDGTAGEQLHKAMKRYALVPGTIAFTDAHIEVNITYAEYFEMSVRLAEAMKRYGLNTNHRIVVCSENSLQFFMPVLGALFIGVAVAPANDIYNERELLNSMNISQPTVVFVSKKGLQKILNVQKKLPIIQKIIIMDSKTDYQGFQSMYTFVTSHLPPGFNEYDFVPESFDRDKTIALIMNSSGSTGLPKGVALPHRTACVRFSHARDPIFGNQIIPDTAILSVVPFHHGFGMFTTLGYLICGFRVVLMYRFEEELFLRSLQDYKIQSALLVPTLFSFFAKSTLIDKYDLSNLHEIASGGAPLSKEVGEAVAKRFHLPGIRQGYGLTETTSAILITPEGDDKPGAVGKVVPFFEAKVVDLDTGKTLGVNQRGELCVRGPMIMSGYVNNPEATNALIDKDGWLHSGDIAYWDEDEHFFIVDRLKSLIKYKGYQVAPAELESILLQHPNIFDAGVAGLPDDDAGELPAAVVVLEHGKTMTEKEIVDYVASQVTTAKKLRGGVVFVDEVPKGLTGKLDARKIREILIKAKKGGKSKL

Focal adhesion kinase 1 (Homo sapiens), sequence (Q05397 whole entry, looked up): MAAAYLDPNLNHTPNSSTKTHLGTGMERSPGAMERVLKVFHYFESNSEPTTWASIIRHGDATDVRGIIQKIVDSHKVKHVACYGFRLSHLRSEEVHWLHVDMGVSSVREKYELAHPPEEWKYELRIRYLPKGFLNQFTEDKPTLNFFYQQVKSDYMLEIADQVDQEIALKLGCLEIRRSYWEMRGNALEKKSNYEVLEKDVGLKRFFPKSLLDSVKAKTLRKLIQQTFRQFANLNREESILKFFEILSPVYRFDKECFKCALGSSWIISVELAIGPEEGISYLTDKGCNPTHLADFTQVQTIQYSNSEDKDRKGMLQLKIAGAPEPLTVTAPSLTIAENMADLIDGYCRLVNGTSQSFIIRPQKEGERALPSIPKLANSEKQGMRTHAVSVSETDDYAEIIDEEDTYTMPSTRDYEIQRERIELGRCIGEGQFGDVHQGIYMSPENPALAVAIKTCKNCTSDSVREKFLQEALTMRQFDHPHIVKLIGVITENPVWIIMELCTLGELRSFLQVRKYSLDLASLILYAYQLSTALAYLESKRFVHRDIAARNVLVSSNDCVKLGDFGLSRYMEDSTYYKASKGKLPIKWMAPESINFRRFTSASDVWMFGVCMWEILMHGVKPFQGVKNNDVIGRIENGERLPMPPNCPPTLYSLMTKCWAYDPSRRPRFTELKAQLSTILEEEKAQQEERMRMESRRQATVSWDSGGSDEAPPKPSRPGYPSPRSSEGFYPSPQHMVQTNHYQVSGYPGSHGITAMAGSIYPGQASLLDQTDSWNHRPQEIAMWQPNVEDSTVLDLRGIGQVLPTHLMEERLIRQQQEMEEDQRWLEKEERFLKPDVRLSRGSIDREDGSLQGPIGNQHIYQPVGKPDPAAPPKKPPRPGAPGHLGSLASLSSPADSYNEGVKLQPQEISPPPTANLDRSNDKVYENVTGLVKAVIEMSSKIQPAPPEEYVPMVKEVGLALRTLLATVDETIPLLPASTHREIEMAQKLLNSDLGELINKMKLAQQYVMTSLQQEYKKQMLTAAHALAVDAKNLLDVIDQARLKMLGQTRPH
Fibroblast growth factor 2 (Homo sapiens), sequence (P09038 whole entry, looked up): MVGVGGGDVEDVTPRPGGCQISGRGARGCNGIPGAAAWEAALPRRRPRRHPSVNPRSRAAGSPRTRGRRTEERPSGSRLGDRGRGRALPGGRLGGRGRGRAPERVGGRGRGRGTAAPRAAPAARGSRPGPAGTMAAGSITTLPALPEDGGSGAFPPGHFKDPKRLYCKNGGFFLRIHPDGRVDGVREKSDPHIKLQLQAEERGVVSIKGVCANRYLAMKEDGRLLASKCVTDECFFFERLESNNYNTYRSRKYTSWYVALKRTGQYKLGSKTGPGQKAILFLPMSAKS
Follistatin (Homo sapiens), sequence (P19883 whole entry, looked up): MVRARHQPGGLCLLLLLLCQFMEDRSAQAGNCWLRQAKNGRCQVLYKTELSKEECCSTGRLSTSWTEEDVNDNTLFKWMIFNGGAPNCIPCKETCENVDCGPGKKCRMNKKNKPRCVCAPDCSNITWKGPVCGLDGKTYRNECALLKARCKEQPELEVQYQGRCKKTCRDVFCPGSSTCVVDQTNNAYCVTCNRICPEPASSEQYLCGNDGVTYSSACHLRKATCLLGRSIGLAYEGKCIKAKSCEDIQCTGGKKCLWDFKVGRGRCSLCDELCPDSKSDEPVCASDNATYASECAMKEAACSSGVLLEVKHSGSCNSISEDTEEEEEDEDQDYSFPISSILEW
Concanavalin-A (Canavalia ensiformis), sequence (P02866 whole entry, looked up): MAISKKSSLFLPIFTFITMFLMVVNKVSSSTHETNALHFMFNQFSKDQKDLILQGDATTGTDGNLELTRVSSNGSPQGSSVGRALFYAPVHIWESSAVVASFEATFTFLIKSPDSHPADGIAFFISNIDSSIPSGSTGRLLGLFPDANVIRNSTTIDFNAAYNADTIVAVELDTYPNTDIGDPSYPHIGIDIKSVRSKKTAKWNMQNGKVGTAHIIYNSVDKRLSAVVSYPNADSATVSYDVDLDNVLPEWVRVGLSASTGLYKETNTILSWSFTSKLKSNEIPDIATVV
Albumin (Bos taurus), sequence (P02769 whole entry, looked up): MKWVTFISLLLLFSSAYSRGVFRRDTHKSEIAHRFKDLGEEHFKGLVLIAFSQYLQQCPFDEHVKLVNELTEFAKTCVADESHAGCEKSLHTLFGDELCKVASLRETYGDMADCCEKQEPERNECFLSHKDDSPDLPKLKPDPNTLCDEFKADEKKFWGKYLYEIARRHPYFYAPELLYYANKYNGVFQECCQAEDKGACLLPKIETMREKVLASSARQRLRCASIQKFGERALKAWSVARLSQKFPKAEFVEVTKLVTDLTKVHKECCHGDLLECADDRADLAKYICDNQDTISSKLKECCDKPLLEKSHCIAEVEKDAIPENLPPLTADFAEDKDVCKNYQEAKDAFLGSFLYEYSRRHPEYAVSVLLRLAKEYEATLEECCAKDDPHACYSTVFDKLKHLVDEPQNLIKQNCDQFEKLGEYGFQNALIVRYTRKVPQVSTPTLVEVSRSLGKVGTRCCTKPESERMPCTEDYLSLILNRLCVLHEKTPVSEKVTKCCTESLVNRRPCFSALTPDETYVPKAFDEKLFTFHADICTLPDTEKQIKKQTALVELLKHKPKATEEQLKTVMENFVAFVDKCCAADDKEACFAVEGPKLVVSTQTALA

Structure (SMILES) | composite z-score (Albumin (Bos taurus)) | composite Z-score [1] | composite z-score [2] | composite z-score [3] | composite z-score [4] | composite z-score [5] | composite z-score [6] | composite z-score (Sam68 (KHDRBS1)) | composite z-score [7] | composite z-score [8] | composite z-score [9] | composite z-score [10] | composite z-score [11] | composite z-score [12] | composite z-score [13] | composite z-score [14] | z-score [15] | composite z-score (Lefty1) | composite z-score [16] | z-score [17]
C=CC[C@]1(C(=O)NCCN2CCOCC2)N=C(c2ccc(OCCCO)cc2)O[C@H]1c1ccccc1 | -0.051 | 0.0999 (inactive) | 0.0813 | 0.0564 | 0.703 | 1.51 | 0.601 | 1.18 | 0.708 | 0.469 | 0.566 | 0.845 | 0.0827 | -0.212 | 1.44 | 1.8 | 0.654 | 0.918 | 0.496 | 0.601 (inactive)
COC(=O)[C@@]1(Cc2ccc(F)cc2)[C@H]2c3cc(C(=O)N4CCCC4)n(CCSCCO)c3C[C@H]2CN1C(=O)c1ccccc1 | 0.855 | -0.338 (inactive) | 0.241 | 0.231 | 0.839 | 3.25 | 0.258 | 0.644 | -0.562 | 0.532 | 0.163 | 0.767 | 1.11 | 0.982 | -0.16 | -0.79 | 0.281 | -0.973 | 0.679 | 0.5 (inactive)
CS(=O)(=O)CCOC(=O)C1=CC(CCCO)=CC(C2CC2)N(Cc2sc3ccccc3c2Cl)C=C1C(=O)OCCS(C)(=O)=O (stereo not given) | 1.01 | -0.0349 (inactive) | 0.398 | 0.0706 | 0.666 | 2.34 | 0.549 | 1.07 | -0.225 | 0.648 | 2.14 | 1.04 | 0.435 | 0.753 | 1.3 | 0.897 | 0.995 | 1.23 | 1.03 | -1.14 (inactive)
CC[C@@H](O[Si](C#C[Si](C(C)C)(C(C)C)C(C)C)(C(C)C)C(C)C)c1cn(Cc2cccc(Cl)c2)nn1 | 0.0711 | -0.0359 (inactive) | -0.119 | -0.0495 | 0.226 | 0.233 | 0.773 | 1.04 | 0.451 | 0.68 | 0.448 | 0.79 | 0.357 | 0.377 | 0.371 | 0.46 | -0.153 | 0.809 | 0.23 | 0.433 (inactive)
COCCCNC(=O)[C@@]1(Cc2ccccc2I)c2ccccc2C(=O)N(Cc2ccccc2C(F)(F)F)[C@H]1c1ccc(CO)cc1 | 0.251 | 0.29 (inactive) | -0.136 | -0.148 | 0.487 | 1.85 | -0.462 | 0.302 | -1.44 | -0.375 | 0.611 | 0.742 | -0.0483 | 0.0568 | 0.672 | -0.742 | 0.104 | -1.15 | -0.107 | 0.636 (inactive)
COc1cc(Cc2cc3c(c(CCc4ccccc4)n2)[Si](C(C)C)(C(C)C)O[C@H]3c2ccccc2)cc(OC)c1OC | -0.405 | -0.0849 (inactive) | -0.15 | -0.181 | -0.128 | -0.178 | -0.177 | -0.361 | 0.06 | 0.562 | -0.133 | -1.36 | -0.114 | 0.0047 | 0.214 | -0.392 | -1.64 | -0.261 | -0.192 | -0.0946 (inactive)
C[C@]12C(=O)N(CCO)[C@@H]3C(=O)N(c4ccc(Cl)cc4)CC=CC31O[C@@H]1/C=C\CCCOC(=O)C12 (stereo not given in full) | 0.575 | 0.0414 (inactive) | -0.183 | -0.0798 | 0.883 | -0.485 | -0.0785 | -0.0284 | -1.62 | -0.263 | -0.415 | -0.639 | -0.422 | -0.333 | -0.178 | -0.711 | -0.574 | -0.185 | -0.839 | -0.0708 (inactive)
CC(C)C[C@@H]1NC(=O)[C@@H]2C[C@H](C(=O)NCCCCCNC(=O)CS)[C@H](c3ccc(O)cc3)N2C1=O | -0.0368 | -0.442 (inactive) | -0.101 | -0.104 | 0.36 | 2.1 | -0.646 | 0.92 | 0.652 | 0.374 | 2.52 | -0.0315 | 0.322 | 0.0178 | 0.815 | 1.24 | -0.976 | 0.627 | 0.263 | 0.448 (inactive)
CN1C(=O)C2C=CC(C(O)c3cccs3)N(N(c3ccccc3)c3ccccc3)C2C1=O (stereo not given) | 0.994 | 0.343 (inactive) | 0.17 | -0.0037 | 0.714 | 1.69 | 0.518 | 1.02 | -0.362 | 0.644 | 2.34 | 1.08 | 0.663 | 0.954 | 0.569 | -0.469 | 0.7 | 0.169 | 1.06 | -0.697 (inactive)
C=CCNC(=O)[C@H]1[C@@H]2C(=O)O[C@@H](c3ccccc3)[C@@H](c3ccccc3)N2[C@@H](c2ccc(OCCO)cc2)[C@]12C(=O)Nc1ccc(C#Cc3ccc(OC)cc3)cc12 | 0.404 | 0.637 (inactive) | 0.146 | 0.0805 | 0.386 | 2.34 | 0.315 | 1.3 | 0.581 | 1.18 | 1.38 | 1.23 | 0.905 | 0.965 | 1.37 | 0.977 | -1.7 | 0.811 | 1.14 | 0.152 (inactive)
[N-]=[N+]=NCc1ccccc1C[C@@]1(C(=O)NCCN2CCOCC2)N=C(c2ccc(OCCCO)cc2)O[C@@H]1c1ccccc1 | 0.818 | 1.03 (inactive) | 0.307 | -0.106 | 0.655 | 2.77 | 0.136 | 1.19 | -0.879 | 0.944 | 1.42 | 1.18 | 0.444 | 0.947 | 1.23 | -0.426 | 1.44 | 0.573 | 0.639 | -1.04 (inactive)
